Shown are actives, neighbours in structure and some others; about 5.4% of the full set was active somewhere.
aDG glyco up: alpha-DG glycosylation activation. Pro5-aDG cells, alpha-DG glycosylation AlphaScreen (IIH6); 0% Pro5, 100% B10-LARGE cell signal. activation, % at 10 µM. 360,000 compounds, 0.22% hits. AID 624168;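 active means activation of at least 8% versus controls, or a plate z-score of at least 8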;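 further: Pro5 are CHO cells carrying HIG-tagged alpha-DG that lacks glycosylation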
APOBEC3G inh: blocks human APOBEC3G single-stranded DNA deamination. inhibition, % at 20 µM. Q9HC16. 330,000 compounds, 0.28% hits. recombinant A3G, ssDNA deamination FAM/TAMRA fluorescence;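 active means inhibition of at least 40% at 20 µM, with no more than 30% in the related APOBEC3A deaminase screen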;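 further: plate controls were DMSO wells with A3G for no effect and wells lacking A3G enzyme for full effect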
Target sequence (Q9HC16 whole entry, looked up): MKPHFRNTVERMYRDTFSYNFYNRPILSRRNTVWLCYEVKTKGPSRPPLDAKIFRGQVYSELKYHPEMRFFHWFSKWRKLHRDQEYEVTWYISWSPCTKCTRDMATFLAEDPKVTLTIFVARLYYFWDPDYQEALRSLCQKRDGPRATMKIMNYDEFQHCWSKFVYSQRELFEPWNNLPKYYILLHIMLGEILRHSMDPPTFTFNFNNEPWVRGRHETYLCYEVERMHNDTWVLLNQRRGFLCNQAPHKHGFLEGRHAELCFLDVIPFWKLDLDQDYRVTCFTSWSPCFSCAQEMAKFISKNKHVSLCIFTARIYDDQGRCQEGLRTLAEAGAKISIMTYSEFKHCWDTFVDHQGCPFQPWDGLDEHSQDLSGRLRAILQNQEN
rCAG RNA binder: r(CAG) repeat RNA binding; TO-PRO-1 dye displacement fluorescence; inhibition, % at 3 µM; 370,000 compounds, 1.3% hits; AID 651821;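 active means inhibition above the plate cutoff, the mean of all test compounds on that plate plus 3 SD, cut at about 35% in these data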;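 further: 0% = DMSO alone and 100% = 100 µM mitoxantrone as full dye displacement; higher means more dye released from RNA so lower well fluorescence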
A3A deaminase: blocks human APOBEC3A ssDNA deamination. recombinant A3A, FAM/TAMRA ssDNA deamination fluorescence. inhibition, % at 20 µM. 330,000 compounds, 0.41% hits;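 active means at least 40% inhibition at 20 µM here, with at most 30% in a related deaminase screen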;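 further: plate controls were A3A with DMSO for no effect and wells lacking A3A enzyme for full effect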
ALR H2O2 inh: inhibitors of human sulfhydryl oxidase ALR. P55789. purified ALR, DTT oxidation, H2O2 HRP-luminol luminescence. inhibition, % (concentration not given with the values). 290,000 compounds, 3.8% hits;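 active means mean replicate inhibition above about 79%, with every replicate also reaching it, limit read from the data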
Target sequence (P55789 whole entry, looked up): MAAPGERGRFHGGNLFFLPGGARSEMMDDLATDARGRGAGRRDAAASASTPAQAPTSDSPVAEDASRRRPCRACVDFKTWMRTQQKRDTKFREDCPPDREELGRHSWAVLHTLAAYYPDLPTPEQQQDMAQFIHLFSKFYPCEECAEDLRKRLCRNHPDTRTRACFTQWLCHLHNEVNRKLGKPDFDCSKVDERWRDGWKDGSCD
PHOSPHO1 inh: inhibitors of human PHOSPHO1 phosphatase. Q8TCT1. recombinant PHOSPHO1, absorbance phosphatase assay. inhibition, % at 13.3 µM. 290,000 compounds, 1.1% hits. AID 1565; in the data active means inhibition above about 60%
* = called active by the depositor; . = not tested or not shown.

SMILES	aDG glyco up	APOBEC3G inh	rCAG RNA binder	A3A deaminase	ALR H2O2 inh	PHOSPHO1 inh
CCOC(=O)c1sc2nc(CC(=O)OC)nc(NCc3ccco3)c2c1C	0	.	15	.	.	-31
Cc1ccc(Nc2nnc(SCC(=O)c3ccc(O)cc3O)s2)cc1	0	-1	56*	1	3	-50
C=CCN1CCC(=O)C(C(=O)OCC)=C1C(=O)OCC	0	.	1	.	.	.
COc1cc(OC)cc(C(=O)NNC(=O)c2cc3ccccc3cc2O)c1	0	-6	30	-3	-21	28
CCOC(=O)CCSc1n[nH]c(=S)s1	0	23	-2	0	.	57
COc1ccccc1CCn1cnc(-c2cccc(F)c2)c1CC(C)C	.	.	0	.	.	.
COc1cc(OC)cc(C(=O)NCCSc2c[nH]c3ccccc23)c1	0	-6	7	1	91*	46
CCN(CC)c1ccc(/C=N/NC(=O)c2ccc(Br)o2)cc1	0	-7	-2	0	12	9
COC(=O)C[C@@H]1CC[C@H]2[C@@H](COc3ccc(NC(=O)Nc4ccccc4)cc3C(=O)N2C)O1	.	.	2	.	.	.
CCOc1ccc(N2CC(C(=O)Nc3cccc(S(=O)(=O)N4CCCCC4)c3)CC2=O)cc1 (configuration not stated)	1	-4	4	-2	-18	-21
CCOC(=S)SCc1cn2ccccc2n1	0	-3	-2	0	98*	-8
CCN(CC)c1ccc(/C=N/NC(=O)C(O)c2ccccc2)cc1 (configuration not stated)	0	-2	-1	-8	100*	21
Cc1cccc(C)c1NC(=O)C1CCN(c2ncccn2)CC1	.	.	1	.	.	.
O=C(NCCCN1CCOCC1)C(=O)NCC1OCCCN1S(=O)(=O)c1cc(F)ccc1F (configuration not stated)	-1	-2	-5	0	-3	75*
O=[N+]([O-])c1ccc2nc[nH]c2c1	0	.	0	.	.	.
COc1ccc(CC(=O)NNC(=S)NC(=O)c2cccnc2)cc1	0	32	1	1	5	85*
CC(=O)OCC1=C(C(=O)O)N2C(=O)C(NC(=O)c3ccc(COc4c(C)cccc4Cl)o3)C2SC1 (configuration not stated)	0	10	26	14	98*	-26
Cc1oc(-c2ccccc2Cl)nc1CS(=O)CC(=O)NCc1ccccc1Cl (configuration not stated)	0	-6	-1	-3	99*	42
O=C(Nc1ccc(Br)cc1)c1cccc(S(=O)(=O)Nc2cnc3ccccc3c2)c1	0	-3	80*	6	4	6
CCOCCOC(=O)c1[nH]c2c(c1C)C(=O)CC(c1ccccc1)C2 (configuration not stated)	2.2*	-7	-9	-4	-4	27
Cc1oc(/N=C/c2ccccc2)c(C#N)c1C	0	-5	-4	-3	-2	41
COc1ccc(N=C2S/C(=C\c3ccc(N4CCOCC4)o3)C(=O)N2CCc2c[nH]c3ccccc23)cc1	-1	-18	.	-14	-5	8
COC(=O)C[C@@H]1CC[C@H]2[C@H](COc3ccc(NC(=O)c4cccc(C(F)(F)F)c4)cc3C(=O)N2C)O1	.	.	4	.	.	.
CSCCC(NC(=O)c1cc(C)oc1C)C(=O)O (configuration not stated)	0	-4	0	-2	-5	90*
CCCCCCCCN1C(=O)[C@@H](CC(=O)NCCc2ccccc2OC)C[C@@]2(C(=O)OC)C1=C[C@H](C(C)(C)C)O[C@@H]2C	.	.	0	.	.	.
SMILES	aDG glyco up	APOBEC3G inh	rCAG RNA binder	A3A deaminase	ALR H2O2 inh	PHOSPHO1 inh
C(=N\n1cnnc1)/c1cccc(Oc2ccccc2)c1	0	-6	-2	-2	-32	-32
COc1ccc(NC(=O)CSc2nnc(-c3ccccc3C)n2N)cc1	0	-4	1	-3	99*	17
CN1C(=O)[C@@]2(O[C@H]3[C@H]4C=C[C@@H]([C@H]5C(=O)N(Cc6ccccc6)C(=O)[C@@H]45)N3C3=C2C(=O)CC3)c2ccccc21	.	.	6	.	.	.
COc1cc(NC(=O)c2noc(C)c2[N+](=O)[O-])c(OC)cc1Cl	0	-3	0	-3	-4	64*
CCCCCCCCN1C(=O)[C@H](CC(=O)NCc2cccc(C(F)(F)F)c2)C[C@@]2(C(=O)OCC)CCC=C12	0	.	4	.	.	.
CC(C)(C)NC(=O)C1(N2C(=O)c3ccccc3C2=O)CCCC1	0	.	-1	.	.	.
O=C1CCC[C@@H]2[C@@H](Cc3ccccc3)[C@H](N3CCN(c4ccccc4)CC3)C[C@@H]3CCN1[C@@H]32	0	.	0	.	.	.
O=C(O)Cc1ccc(NC(=O)c2ccc3c(c2)C(=O)N(Cc2ccco2)C3=O)cc1	0	1	19	22	0	20
C=CS(=O)(=O)N(Cc1ccccc1Br)[C@H](CO)CC(C)C	1	.	-2	.	.	.
CCOC(=O)CSc1nc2ccc(Nc3nc(N4CCOCC4)nc(N4CCOCC4)n3)cc2s1	0	0	3	1	99*	2
CC1Cc2nc(SCC(=O)OCc3ccccc3)n(C)c(=O)c2S1 (configuration not stated)	0	2	0	-1	99*	-21
O=C(O)c1ccc2noc(-c3ccccc3)c2c1	0	2	2	6	23	-10
Cc1ccc(S(=O)(=O)N2CC3=C(c4ccccc4)CC4(C)C(=O)C(C)(C)CC4=C3C2)cc1 (configuration not stated)	.	.	14	.	.	.
CCN1/C(=C/C(C)=C/c2sc3ccccc3[n+]2CC)Sc2ccccc21	0	31	16	58	99*	44
Nc1cnc(Nc2ccc(Br)cc2)nc1N	0	-4	15	0	96*	56
COC(=O)CCCC1=CC2=CC(=O)C(C)(OC(=O)c3cccs3)C(=O)C2=CO1 (configuration not stated)	.	3	.	10	.	.
CN(C)Cc1ncccc1Oc1nc2cc(-c3cccc(Cl)c3)sc2c(=O)n1C	2	.	2	.	.	.
CN(c1cccnc1)c1ccc(NC(=O)Cc2c[nH]c3ccccc23)cc1-c1ccc(C(C)(C)C)cc1	.	.	16	.	.	.
O=C(Nc1ccc(O)cc1)c1ccc2c(c1)C(=O)N(Cc1ccco1)C2=O	0	4	14	12	100*	12
CC(C)C1C(C#N)=C(N)Oc2n[nH]c(-c3cccs3)c21 (configuration not stated)	0	-3	5	0	82*	5
CC1(C)c2cc(O)ccc2OC1N1CCOCC1 (configuration not stated)	0	-3	2	4	99*	31
CCn1c(NN)nc2sc3c(c2c1=O)CCC3	0	4	8	1	2	86*
Cc1cc(S(=O)(=O)Nc2cc(C)c(O)c(C)c2)c(C)s1	0	-5	-1	-8	77*	16
Nc1c(Nc2ccccc2)c2ccccc2oc1=O	0	1	1	-3	98*	-7
CCOC(=O)c1ccc(NC(=O)CSc2nnc(CNC(=O)c3c(F)cccc3Cl)o2)cc1	0	8	7	2	99*	26
Cc1ccc2nc(Cl)c(/C=N/NC(=O)c3ccccc3O)cc2c1	0	-4	5	2	97*	5
O=C(NN=Cc1ccc(O)cc1)c1ccccc1NS(=O)(=O)c1cccs1	0	-4	31	-1	99*	.

Assay outcomes: PubChem BioAssay, several laboratories
